Data published in PubChem BioAssay AID1903 (Southern Research Specialized Biocontainment Screening …, 2009).
The campaign covered roughly 310,000 compounds. About 1,200 (0.39%) were called active. How the calls were made is not given here. Only a sample is shown. Entries with a potency or affinity are not part of this list.

Each compound was assayed against Large T antigen (Simian virus 40) (UniProt P03070) (assay: TAg ATPase/helicase activity blockers – biochemical (AID 1903)). Settings: SV40 large T antigen ATPase/helicase inhibition assay; at 20 µM; active compounds read high.
Large T antigen (Simian virus 40), sequence (P03070 whole entry, looked up): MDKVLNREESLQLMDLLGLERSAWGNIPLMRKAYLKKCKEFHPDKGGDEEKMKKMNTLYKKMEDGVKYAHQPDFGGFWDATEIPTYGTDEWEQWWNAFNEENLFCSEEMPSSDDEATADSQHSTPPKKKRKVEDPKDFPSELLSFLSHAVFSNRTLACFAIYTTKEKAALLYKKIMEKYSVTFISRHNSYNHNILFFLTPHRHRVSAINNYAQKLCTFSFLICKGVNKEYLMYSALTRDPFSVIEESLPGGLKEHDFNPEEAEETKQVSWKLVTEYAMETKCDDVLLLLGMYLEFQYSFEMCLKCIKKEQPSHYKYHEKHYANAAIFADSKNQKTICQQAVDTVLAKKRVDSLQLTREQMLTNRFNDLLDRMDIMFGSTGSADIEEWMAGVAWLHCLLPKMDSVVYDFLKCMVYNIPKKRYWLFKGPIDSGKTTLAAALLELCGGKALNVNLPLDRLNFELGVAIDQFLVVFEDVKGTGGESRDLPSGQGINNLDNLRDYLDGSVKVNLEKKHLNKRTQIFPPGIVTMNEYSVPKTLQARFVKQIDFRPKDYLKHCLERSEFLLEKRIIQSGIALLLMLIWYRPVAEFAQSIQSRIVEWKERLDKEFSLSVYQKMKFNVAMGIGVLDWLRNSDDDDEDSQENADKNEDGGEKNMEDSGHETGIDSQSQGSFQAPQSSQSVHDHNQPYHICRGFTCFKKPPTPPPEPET

inhibition, inactive:
Cc1c(C(=O)/C=C/N(C)C)nnn1-c1ccc(F)c(Cl)c1 10.7%
CC(NS(=O)(=O)c1ccc(Br)cc1)C(N)=O (stereo not given) 3.6%
COc1ccc(/C=N/NC(=O)c2cccc(Br)c2)cc1CN1CCOCC1 4.55%
Cc1c(Cl)c([N+](=O)[O-])nn1Cc1ccc(C(=O)N/N=C\c2cccc(Br)c2)o1 -0.98%
Cc1c(Cl)c([N+](=O)[O-])nn1Cc1ccc(C(=O)N/N=C\c2ccccn2)o1 6.44%
COc1cc(/C=N\NC(=O)c2ccc(Cn3cc(Br)c([N+](=O)[O-])n3)o2)cc(OC)c1O 32.8%
COc1ccc(/C=N/NC(=O)c2ccc(N)cc2)cc1Cn1cc([N+](=O)[O-])cn1 -3.89%
COc1ccc(/C=N/NC(=O)c2ccc(Cn3cc([N+](=O)[O-])cn3)o2)cc1O 17.9%
COc1ccc(/C=N/NC(=O)c2ccccc2O)cc1Cn1cc([N+](=O)[O-])cn1 12.7%
COc1ccc(/C=N/NC(=O)c2ccncc2)cc1CN1CCOCC1 14.2%
Cc1ccc([N+](=O)[O-])c(C(=O)N/N=C/c2cccnc2)c1 13.6%
O=[N+]([O-])c1cccc(/C=N/N2CCN(Cc3ccccc3)CC2)c1 16.1%
CN1CCOc2ccc(S(=O)(=O)NCCc3ccc(Cl)cc3)cc21 4.83%
CC(Oc1ccc(Br)cc1)C(=O)NCC(c1cccs1)N1CCOCC1 (stereo not given) 0.98%
O=C(NNc1ccc([N+](=O)[O-])cc1)C1C2CCCCC21 (stereo not given) 2.05%
CC1CCN(S(=O)(=O)c2cccc(C(=O)N(Cc3ccccc3)c3ccccn3)c2)CC1 6.8%
CN(C)/C=C(\C#N)C(=O)Nc1ccc(F)c(Cl)c1 14.7%
CN(C)/C=C(\C#N)C(=O)Nc1ccc(F)cc1 -1.08%
COc1ccc(C)cc1NC(=O)c1ccc2c(O)c(S(=O)(=O)c3ccccc3)c(=O)[nH]c2c1 13.8%
CC(C)(C)c1ccc(OCC(O)CSc2ncn[nH]2)cc1 (stereo not given) 3.06%
COc1ccc2c(c1)C(=O)c1ccccc1CO2 10.1%
COc1ccc2c(c1)C(=O)CC(c1ccccc1F)O2 (stereo not given) 15.3%
O=C1C2C3C=CC(CO)(O3)C2C(=O)N1c1ccccc1-c1ccccc1 (stereo not given) 13.7%
O=C(O)c1c(-c2ccccc2)oc2ccc(O)cc12 15%
CCN(CC)C(=O)c1c(-c2ccccc2)oc2ccc(O)cc12 13.9%
CCn1c(=O)n(CC)c2cc(S(N)(=O)=O)ccc21 3.97%
CCn1c(=O)n(CC)c2cc([N+](=O)[O-])ccc21 -2.72%
O=C(COc1ccccc1Cl)NCc1nc(-c2ccccc2)no1 10.2%
Cc1ccc(Nc2nc(N)c([N+](=O)[O-])c(N3CCOCC3)n2)cc1 9.48%
COc1ccc(Nc2nc(N)c([N+](=O)[O-])c(N3CCOCC3)n2)cc1 10.9%
Cc1cc(/C=C(\C#N)C(=O)O)c(C)n1C1CC1 11.4%
O=C(N/N=C/c1ccc(OCc2ccc(F)cc2)cc1)c1ccccc1 1.09%
Cc1cc(C)c2c(=O)n(CC(=O)N3CCC(Cc4ccccc4)CC3)sc2n1 3.6%
Cc1nn(CC(=O)N2CCC(N3CCCCC3)CC2)c(=O)c2c1sc1ccccc12 17.6%
CCOC(=O)C1CCCN(C(=O)Cn2sc3nc(C)cc(C)c3c2=O)C1 (stereo not given) 73.4%
Cc1cccc(N2CCN(C(=O)Cn3nc(C)n4cccc4c3=O)CC2C)c1 (stereo not given) 8.5%
CN1CCN(c2ccc(Cl)cc2NC(=O)c2ccc(=O)n(C)n2)CC1 22.8%
CC(C)c1ccc2[nH]c(O)c(N=NC(=O)c3cccc(S(=O)(=O)Nc4ccccc4Cl)c3)c2c1 -4.52%
COc1ccccc1C(=O)NNC(=O)c1sccc1-n1cccc1 8.72%
CCN(CC)CCN1c2ccccc2Sc2ccccc21 34.5%
CN(C)CCCN1c2ccccc2Sc2ccccc21 33%
CCCCN(C(=O)c1ccc([N+](=O)[O-])o1)c1c(N)n(CC(C)C)c(=O)[nH]c1=O 20.2%
COc1cccc(-c2cc(C(=O)Nc3cc(C)on3)no2)c1 3.2%
Cc1ccc2oc(=O)c3cnn(CC(=O)NCCCOC(C)C)c3c2c1 5.01%
CCOC(=O)Cc1csc(NC(=O)c2ccc3c(c2)OCO3)n1 -7.42%
NC1=NC(=O)/C(=C/c2cc(Br)c(O)c(Br)c2)S1 23.3%
COc1ccc(/C=C2\SC(c3ccc(C)cc3)=NC2=O)cc1OC 4.55%
COc1ccc(/C=C2/SC(c3ccc(C)cc3)=NC2=O)cc1OC 7.06%
COc1cc(/C=C2\SC(c3ccc(C)cc3)=NC2=O)cc(OC)c1OC 14.7%
O=C(Nc1ccc(CN2CCOCC2)cc1)c1ccc(Br)o1 4.15%
CCCc1nn(-c2cc(Cl)ccc2OC)c2c1C(=O)CC(C)(C)C2 2.88%
CC(C)C(=O)N(c1ccc2oc(=O)sc2c1)S(=O)(=O)c1ccccc1 25.6%
CC(=O)N(c1ccc2oc(=O)sc2c1)S(=O)(=O)c1ccc(C(=O)O)cc1 23.9%
CCCC(=O)N(c1ccc2oc(=O)sc2c1)S(=O)(=O)c1cccs1 34.4%
CC(C)C(=O)N(c1ccc2oc(=O)sc2c1)S(=O)(=O)c1cccs1 22.8%
Cc1ccsc1C(=O)OCC(=O)NCc1ccc2c(c1)OCO2 20.1%
O=C(O)C1CC=CCC1C(=O)N1CCCC1 (stereo not given) -0.98%
O=C1NC(=O)/C(=C\c2ccsc2)N1 2.09%
COCOc1cc(O)c2c(=O)c(OCOC)c(-c3ccc(OCOC)c(OCOC)c3)oc2c1 7.99%
COc1c(-c2ccc(O)c(O)c2)oc2cc(O)cc(O)c2c1=O 9.05%
